# Laboratory results: PubChem BioAssay (Tox21)
# “And” between values parts separate entries of the source, which are not always exact repeats. Identical values can stand only once. Inconclusive results are not listed. Entries that show only a call come without a potency. Where a structure was tested more than once in an assay, its records may differ in their call. The source made the active and inactive calls. Unless noted, calls come from the whole dose curve; as a rule, active = well fitted curve in the direction sought with a large enough effect in the repeat runs; inconclusive = weak or mixed curves; inactive = no such curve, though single readings can be large; an effect the other way counts as inactive or inconclusive.
# Experiments:
# [1] = qHTS assay to identify small molecule agonists of the vitamin D receptor (VDR) signaling pathway - cell viability counter screen (AID 743224); note: series mostly up to about 63 µM; nearly all actives have a fitted effect of over 50% in size
# How it was run: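 Plated VDR-bla cells (4 h, 37C) received compound, incubated 16 h, then LiveBLAzer substrate 2 h RT; CellTiter-Glo added afterwards, luminescence read at 30 min.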
# [2] = qHTS assay to identify small molecule antagonists of the vitamin D receptor (VDR) signaling pathway - cell viability counter screen (AID 743225); note: nearly all actives have a fitted effect of over 50% in size
# How it was run: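 Read-out: CellTiter-Glo luminescence measured 30 min after reagent addition at room temperature. Cells were VDR-bla HEK 293T exposed 16 h at 37C, 5% CO2, to compound with 3 nM final calcitriol agonist.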
# [3] = qHTS assay to identify small molecule agonists of the NFkB signaling pathway (AID 1159509; active = well fitted curve in the direction sought with a large enough effect in the signal ratio in the repeat runs, not every such curve was filed as active; the % refers to the signal ratio; note: series mostly up to about 61 µM)
# How it was run: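 ME-180 NFkB-bla, 2,000 cells/well, overnight plating; cpd pinned in DMSO, 5 h 37 C; B/G FRET substrate 1.5 h RT; ex 405, em 460/530 nm.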
# [4] = qHTS assay to identify small molecule agonists of the NFkB signaling pathway - cell viability counter screen (AID 1159515; calls by dose curve; note: series mostly up to about 61 µM; nearly all actives have a fitted effect of over 55% in size)
# How it was run: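 Using the same wells as the NFkB reporter read, ME-180 NFkB-bla cells given compounds for 5 hr were assessed for viability via CellTiter-Glo, with luminescence taken after a 30 min room-temperature incubation.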
# [5] = qHTS assay to identify small molecule agonists of the endoplasmic reticulum stress response signaling pathway (AID 1159516; active = well fitted activation curve with a large enough effect in the signal ratio in the repeat runs, not every such curve was filed as active; the % refers to the signal ratio)
# How it was run: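 An ESRE-bla HeLa cell assay: compounds were pin-transferred from DMSO onto overnight-plated cells and left 5 hr at 37 C. Substrate was then loaded for 2 hr at room temperature before reading fluorescence at 460 nm and 530 nm.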
# [6] = qHTS assay to identify small molecule agonists of the endoplasmic reticulum stress response signaling pathway - cell viability counter screen (AID 1159517; calls by dose curve;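 note: HeLa cells carrying an ER stress response element beta-lactamase reporter; series mostly up to about 61 µM; nearly all actives have a fitted effect of over 50% in size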)
# How it was run: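 ESRE-bla HeLa cells, 1,500 per well, seeded overnight then treated with compounds for 5 hr at 37 C. After the beta-lactamase read, viability in the same wells is measured by CellTiter-Glo luminescence after 30 min at room temperature.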
# [7] = qHTS assay to identify small molecule antagonists of the retinoid-related orphan receptor gamma (ROR-gamma) signaling pathway - cell viability counter screen (AID 1159520); note: nearly all actives have a fitted effect of over 50% in size; note: potency is the fitted concentration of half-maximal effect
# How it was run: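 Tet-on ROR gamma CHO cells were given compounds for 2 hr, then doxycycline hyclate at 1 uM final, and incubated 16 hr at 37 C. Viability was measured as ATP content by CellTiter-Glo luminescence.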
# [8] = target: Nuclear receptor ROR-gamma (Homo sapiens) (UniProt P51449); assay: qHTS assay to identify small molecule antagonists of the retinoid-related orphan receptor gamma (ROR-gamma) signaling pathway (AID 1159521; note: nearly all actives have a fitted effect of over 50% in size; note: potency is the fitted concentration of half-maximal effect)
# How it was run: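 CHO Tet-on RORγ, RORE-luc reporter. Cpd 2 h pre-incubation, then dox hyclate 1 uM final, 16 h, 37 C/5% CO2. ONE-Glo luminescence; decrease = antagonist.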
# [9] = qHTS assay to identify small molecule agonists of the AP-1 signaling pathway - cell viability counter screen (AID 1159525; calls by dose curve; note: nearly all actives have a fitted effect of over 55% in size; note: potency is the fitted concentration of half-maximal effect)
# How it was run: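 AP-1-bla ME-180 cells in Opti-MEM with 0.5% dialyzed FBS, compound exposure 5 h at 37 C in 15-point titration. Viability read in the same wells as ATP content by CellTiter-Glo luminescence, normalised to tetra-n-octylammonium bromide and DMSO controls.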
# [10] = qHTS assay to identify small molecule agonists of the AP-1 signaling pathway (AID 1159526; calls by dose curve; note: potency is the fitted concentration of half-maximal effect)
SMILES,outcome [1],outcome [2],outcome [3],outcome [4],outcome [5],outcome [6],Potency [7],Potency [8],Potency [9],Potency [10]
Nc1ccc(Cc2ccc(N)cc2)cc1,inactive,inactive,inactive,inactive,inactive,inactive,inactive,inactive,inactive,inactive
COCCl,inactive,inactive,inactive,inactive,inactive,inactive,inactive,inactive,inactive,inactive
Cc1[nH]c(=O)n(C(C)(C)C)c(=O)c1Cl,inactive,inactive,inactive,inactive,inactive,inactive,inactive,inactive,inactive,inactive
Cn1cc(-c2ccccc2)c(=O)c(-c2cccc(C(F)(F)F)c2)c1,inactive,inactive,inactive,inactive,inactive,inactive,inactive,inactive,inactive,inactive
NCCc1ccc(O)cc1,inactive,inactive,inactive,inactive,inactive,inactive,inactive,inactive,inactive,inactive
O=c1[nH]c2ccccc2c(=O)o1,inactive,inactive,inactive,inactive,inactive,inactive,inactive,inactive,inactive,inactive
CCCCCCCCCCCC#N,inactive,inactive,inactive,inactive,inactive,inactive,inactive,inactive,inactive,inactive
O=C1CCCN1,inactive,inactive,inactive,inactive,inactive,inactive,inactive,inactive,inactive,inactive
COC(=O)c1ccccc1N,inactive,inactive,inactive,inactive,inactive,inactive,inactive,inactive,inactive,inactive
C1CN2CCN1CC2,inactive,inactive,inactive,inactive,inactive,inactive,inactive,inactive,inactive,inactive
Cc1ccc([N+](=O)[O-])cc1C,inactive,inactive,inactive,inactive,inactive,inactive,inactive,inactive,inactive,inactive
Clc1ccc(Cl)cc1,inactive,inactive,inactive,inactive,inactive,inactive,inactive,inactive,inactive,inactive
NCC(O)c1ccc(O)cc1 (stereo not drawn),inactive,inactive,inactive,inactive,inactive,inactive,inactive,inactive,inactive,inactive
CC(C#N)CCC#N (stereo not drawn),inactive,inactive,inactive,inactive,inactive,inactive,inactive,inactive,inactive,inactive
Nc1ccc(Oc2ccc(N)cc2)cc1,inactive,inactive,inactive,inactive,inactive,inactive,inactive,inactive,inactive,inactive
BrCCBr,inactive,inactive,inactive,inactive,inactive,inactive,inactive,inactive,inactive,inactive
OC(O)C(Cl)(Cl)Cl,inactive,inactive,inactive,inactive,inactive,inactive,inactive,inactive,inactive,inactive
CCC12COCN1COC2,inactive,inactive,inactive,inactive,inactive,inactive,inactive,inactive,inactive,inactive
C#CC(C)(C)NC(=O)c1cc(Cl)cc(Cl)c1,inactive,inactive,inactive,inactive,inactive,inactive,inactive,inactive,inactive,inactive
CC(=O)C=C(C)C,inactive,inactive,inactive,inactive,inactive,inactive,inactive,inactive,inactive,inactive
O=NN1CCCC1,inactive,inactive,inactive,inactive,inactive,inactive,inactive,10.1 µM (active) and inactive,inactive,inactive
C[C@]12CC[C@H]3[C@@H](CC[C@@]45O[C@@H]4C(O)=C(C#N)C[C@]35C)[C@@H]1CC[C@@H]2O,inactive,inactive,inactive,inactive,inactive,inactive,inactive,48.6 µM (active),inactive,inactive
Cc1cc(Cl)ccc1O,inactive,inactive,inactive,inactive,inactive,inactive,inactive,inactive,inactive,inactive
Clc1cccc(Cl)c1Cl,inactive,inactive,inactive,inactive,inactive,inactive,inactive,inactive,inactive,inactive
c1ccc2c(c1)Oc1ccccc1O2,inactive,inactive,inactive,inactive,inactive,inactive,inactive,inactive,inactive,inactive
CCCC1COC(Cn2cncn2)(c2ccc(Cl)cc2Cl)O1 (stereo not drawn),inactive,inactive,inactive,inactive,inactive,inactive,inactive,43.3 µM (active),inactive,inactive

SMILES,outcome [1],outcome [2],outcome [3],outcome [4],outcome [5],outcome [6],Potency [7],Potency [8],Potency [9],Potency [10]
CC(Oc1ccc(Cl)cc1Cl)C(=O)O (stereo not drawn),inactive,inactive,inactive,inactive,inactive,inactive,inactive,inactive,inactive,inactive
CC(NC(C)(C)C)C(=O)c1cccc(Cl)c1 (stereo not drawn),inactive,inactive,inactive,inactive,inactive,inactive,inactive,inactive,inactive,36.8 µM (active)
c1ccc(-c2ccccc2)cc1,inactive,inactive,inactive,inactive,inactive,inactive,inactive,inactive,inactive,inactive
C=C(C)CCl,inactive,inactive,inactive,inactive,inactive,inactive,inactive,inactive,inactive,inactive
O=c1ccc(=O)[nH][nH]1,inactive,inactive,inactive,inactive,inactive,inactive,inactive,inactive,inactive,inactive
COC(=O)c1ccccc1C(=O)OC,inactive,inactive,inactive,inactive,inactive,inactive,inactive,inactive,inactive,inactive
CCOP(=S)(OCC)SCCSCC,inactive,inactive,inactive,inactive,inactive,inactive,inactive,inactive,inactive,inactive
CCC[N+](=O)[O-],inactive,inactive,inactive,inactive,inactive,inactive,inactive,4.25 µM (active) and inactive,15.2 µM (active) and inactive,inactive
CCCCN(CCCC)SN(C)C(=O)Oc1cccc2c1OC(C)(C)C2,inactive,inactive,inactive,inactive,inactive,inactive,62.1 µM (active),22 µM (active) and 30.6 µM (active),inactive,inactive
CC1C=[C-]C=C1.[C-]#[O+].[C-]#[O+].[C-]#[O+].[Mn],inactive,inactive,inactive,inactive,inactive,inactive,inactive,inactive,inactive,inactive
Cc1ccc(N)cc1N,inactive,inactive,inactive,inactive,inactive,inactive,inactive,inactive,inactive,inactive
OCCN(CCO)CCO,inactive,inactive,inactive,inactive,inactive,inactive,inactive,–,inactive,inactive
CC(C)C#N,inactive,inactive,inactive,inactive,inactive,inactive,inactive,inactive,inactive,inactive
Oc1ccccc1Cl,inactive,inactive,inactive,inactive,inactive,inactive,inactive,–,inactive,inactive
CCCN(CCC)c1c([N+](=O)[O-])cc(C(F)(F)F)cc1[N+](=O)[O-],inactive,inactive,inactive,inactive,inactive,inactive,inactive,inactive,inactive,inactive
CC(C)OC(=O)Nc1ccccc1,inactive,inactive,inactive,inactive,inactive,inactive,inactive,inactive,inactive,inactive
CCNc1nc(NC(C)C)nc(SC)n1,inactive,inactive,inactive,inactive,inactive,inactive,inactive,inactive,inactive,inactive
CCCCCOC(=O)c1ccccc1C(=O)OCCCCC,inactive,inactive,inactive,inactive,inactive,inactive,inactive,inactive,inactive,–
O=c1n(Cl)c(=O)n(Cl)c(=O)n1Cl,inactive,inactive,–,inactive,inactive,inactive,inactive,inactive,inactive,inactive
O=NN1CCCCCCC1,inactive,inactive,inactive,inactive,inactive,inactive,inactive,–,inactive,inactive
CN(N=O)c1ccccc1,inactive,inactive,–,inactive,inactive,inactive,inactive,inactive,inactive,inactive
CN=C=S,inactive,inactive,inactive,inactive,inactive,inactive,inactive,–,inactive,inactive
Cc1ccccc1O,inactive,inactive,inactive,inactive,inactive,inactive,inactive,inactive,inactive,inactive
COC(=O)NS(=O)(=O)c1ccc(N)cc1,inactive,inactive,inactive,inactive,inactive,inactive,inactive,inactive,inactive,inactive
O=c1[nH]c(=O)[nH]c(=O)[nH]1,inactive,inactive,inactive,inactive,inactive,inactive,inactive,inactive,inactive,inactive
CC(C)(C)OOC(=O)c1ccccc1,inactive,inactive,inactive,inactive,inactive,inactive,inactive,inactive,inactive,inactive
